The panel holds about 79,000 compounds, 15% with a hit somewhere; the sample as a whole holds those more often. Rule as the data show it: active = growth inhibition above about 70%; inactive = the rest.
What was measured:
[1] = NCI Yeast Anticancer Drug Screen. Data for the rad50 strain (AID 155);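 also: 0% = growth of vehicle-only cultures of the same strain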; conditions: S. cerevisiae rad50 strain growth inhibition; at 50.0 µM; active compounds read high
Method in brief: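 Cells are treated with compound, grown, and their growth is then scored against vehicle-only cultures of the same repair-deficient yeast strain.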

[2] = NCI Yeast Anticancer Drug Screen. Data for the mec2-1 strain (AID 157); conditions: S. cerevisiae mec2-1 strain, at 50.0 µM, active compounds read high
Method in brief: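 Compounds were applied to mec2-1 yeast cells. Their growth was then compared with that of vehicle-treated cultures to give growth inhibition.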

[3] = NCI Yeast Anticancer Drug Screen. Data for the sgs1 mgt1 strain (AID 161);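 also: 0% = growth of cultures given vehicle only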; conditions: S. cerevisiae sgs1 mgt1 strain, at 50.0 µM, active compounds read high
Method in brief: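 Growth of a repair-deficient yeast mutant was monitored after compound treatment and expressed as inhibition relative to vehicle-treated cultures.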

[4] = NCI Yeast Anticancer Drug Screen. Data for the cln2 rad14 strain (AID 165);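 also: 0% = growth equal to vehicle treated cultures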; conditions: S. cerevisiae cln2 rad14 strain, at 50.0 µM, active compounds read high
Method in brief: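 Strain: cln2 rad14 yeast, altered in cell cycle control and DNA damage repair. Read-out: growth inhibition vs vehicle.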

[5] = NCI Yeast Anticancer Drug Screen. Data for the bub3 strain (AID 167); conditions: S. cerevisiae bub3 mutant strain, at 50.0 µM, active compounds read high
Method in brief: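 Part of a panel of yeast mutants defective in DNA damage repair or cell cycle regulation. Each strain is grown with compound, and inhibition is calculated relative to solvent-treated cultures.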

[6] = NCI Yeast Anticancer Drug Screen. Data for the mlh1 rad18 strain (AID 175); conditions: S. cerevisiae mlh1 rad18 strain growth inhibition; at 50.0 µM; active compounds read high
Method in brief: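 A repair-deficient yeast strain is exposed to test compound, and growth is scored relative to vehicle-treated controls.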

Measured: growth inhibition

CCOC(=O)C1(C)CCCC1=O (stereo unspecified)
inactive: [1] 13.8% | [2] -8.6% | [3] 3.95% | [4] 6.95% | [5] 2.6% | [6] -0.4%

CSC1(SC2=NCCN2)SC2(NCCN2)S1
inactive: [1] 1.75% | [2] -10.8% | [3] -41.6% | [4] -24.1% | [5] -1.55% | [6] -18.1%

C1C[S][Ge]2([S]CCS1)[S]CCSCC[S]2
inactive: [1] -10.4% | [2] -30.5% | [3] -16.6% | [4] -15.5% | [5] -30.6% | [6] -14.8%

NC(=O)c1nsc(-c2ccc([N+](=O)[O-])cc2)c1N
inactive: [1] -10.8% | [2] 0.9% | [3] -1.8% | [4] 30.6% | [5] -17.8% | [6] -3.7%

CC1(Br)CC2OC3(Br)C=CC(C)(O)C2(CC1=O)C3(C)C (stereo unspecified)
inactive: [1] 27.2% | [2] 10.8% | [3] 13.4% | [4] 15.7% | [5] 20.4% | [6] 25.9%

O=C1CC2C=CC(O)C(C1)C2 (stereo unspecified)
inactive: [1] -20.3% | [2] 1.65% | [3] -30.6% | [4] 21.1% | [5] -58.2% | [6] -109%

COc1ccc(Cl)c2c(=O)c3ccc4c(c3[nH]c12)C(=O)c1ccccc1C4=O
inactive: [1] 21.8% | [2] -5.6% | [3] 4.25% | [4] -17.6% | [5] 3.8% | [6] 4.65%

O=C(C[n+]1cccc2cccc(O)c21)c1ccc2ccccc2c1
inactive: [1] 6.6% | [2] 7.6% | [3] 18.8% | [4] 26.6% | [5] 1.15% | [6] 2.7%

Nc1ccc(N2N=C(N3CCCC3)CC2=O)cc1
inactive: [1] -26.6% | [2] -48.8% | [3] -10.8% | [4] 1.2% | [5] -12.7% | [6] -23.4%

Cc1cc(Cl)c(C)c(C)c1O
inactive: [1] 22.6% | [2] 5.45% | [3] -20.2% | [4] 16.6% | [5] 1.25% | [6] 21.4%

CCCCCCCCCC(=O)OCCCC(CCCOC(=O)CCCCCCCCC)OC(=O)CCCCCCCCC
inactive: [1] -19.9% | [2] -6.85% | [3] -6.25% | [4] -23.9% | [5] -16.4% | [6] -26.6%

Cc1ccc(S(=O)(=O)N2CCN(S(=O)(=O)c3ccc(C)cc3)COC2)cc1
inactive: [1] -1.1% | [2] -0.4% | [3] -5.15% | [4] -3.85% | [5] -1.6% | [6] -9.85%

Cc1cc(C)c[n+](-c2nc3c([O-])n(C)c(=O)n(C)c-3n2)c1
inactive: [1] -5.35% | [2] 3.15% | [3] -17.8% | [4] -5.45% | [5] -8.25% | [6] -4.15%

CC(C)CC(=O)OC1CCCCC1C1CCCCC1 (stereo unspecified)
inactive: [1] -2.1% | [2] -6.35% | [3] 12.3% | [4] 7.25% | [5] 13.4% | [6] -4%

CC(=O)N[C@]1(C)CCC2C[C@H]1C(C)=NC2(C)C
inactive: [1] -5.55% | [2] 4.05% | [3] -2.5% | [4] 12.2% | [5] 1.3% | [6] -14.4%

COc1cc(C=O)ccc1OC(=O)Nc1cc(Cl)ccc1C
inactive: [1] 6.6% | [2] 6.7% | [3] 10.8% | [4] 5.75% | [5] 13.2% | [6] 8.85%

CSc1cc2c(cc1[N+](=O)[O-])C(=O)c1ccccc1-2
inactive: [1] -1.85% | [2] 5.75% | [3] 0.8% | [4] 0.6% | [5] 4.05% | [6] 5.6%

Cc1ccc(C)c2c(Cl)c3c(C)ccc(C)c3nc12
inactive: [1] -8.45% | [2] -4.65% | [3] 0.3% | [4] -29.4% | [5] -9.8% | [6] 7.25%

Cc1ccccc1N1CC2CC3C=CC2(C1)O3 (stereo unspecified)
inactive: [1] 8.5% | [2] 15.9% | [3] 16.8% | [4] -10.1% | [5] 1.35% | [6] 1.7%

O=C1OC(c2ccc(Cl)cc2)=N/C1=C\c1ccc(Cl)c(Cl)c1
inactive: [1] 35.7% | [2] 19.1% | [3] 59.4% | [4] 19.2% | [5] 38.5% | [6] 31.7%

C[C@@]1(CO)O[C@H]1CCC#C[Si](C)(C)C
inactive: [1] -20.9% | [2] -32.4% | [3] -20.2% | [4] 6.7% | [5] -14.2% | [6] 1.05%

CC(=O)CC(=O)N1CCCCCCC1
inactive: [1] -34% | [2] -57.5% | [3] -12.4% | [4] -8.4% | [5] -23.2% | [6] -34.2%

CCCCCCCC(N)=O
inactive: [1] 15.7% | [2] -28.1% | [3] 8.4% | [4] 12.4% | [5] -11.6% | [6] -10.3%

COC(=O)/C(C#N)=C1\NC(=O)c2ccccc21
inactive: [1] 30.1% | [2] 16.1% | [3] 11.6% | [4] 30.8% | [5] 11.5% | [6] 26%

CC(C)CCOC(=O)COc1ccc(Cl)cc1Cl
inactive: [1] 6.95% | [2] -13.7% | [3] 3.55% | [4] 19.2% | [5] 18.8% | [6] -17%

CC(C)CCN(C=O)c1ccccc1
inactive: [1] 1.7% | [2] 0.7% | [3] 8.05% | [4] 5.5% | [5] -9.5% | [6] 2.15%

CC(NC(=O)C(C)NC(=O)C(N)CCP(C)(=O)O)C(=O)O (stereo unspecified)
inactive: [1] -20.6% | [2] -15% | [3] -15.2% | [4] -8.2% | [5] -12.2% | [6] -9.2%

NC(=O)NCCCC1NC(=S)N(c2ccccc2)C1=O (stereo unspecified)
inactive: [1] -3.35% | [2] -4.35% | [3] -3.2% | [4] -2.95% | [5] 23.9% | [6] 34%

COc1ccc(-c2c(C#N)c(O)n(NS(=O)(=O)c3ccc(C)cc3)c(=O)c2C#N)cc1
inactive: [1] 12.1% | [2] 37% | [3] 33% | [4] 20.8% | [5] 28.5% | [6] 37.5%

Cc1cccc(C(=O)NN)c1
inactive: [1] -4.15% | [2] 10.2% | [3] -20.2% | [4] -5.4% | [5] -0.2% | [6] -5.95%

CC(C)CCC(=S)N1CCN(c2ccccc2)CC1
inactive: [1] -0.4% | [2] 7.25% | [3] 2.2% | [4] -45.1% | [5] 2.05% | [6] -17.4%

N#CC(C#N)=CNC(=S)Nc1ccc(S(=O)(=O)Nc2nccs2)cc1
inactive: [1] -24.7% | [2] -35.8% | [3] -13.4% | [4] 4.85% | [5] -3.05% | [6] -3.65%

CC(C)(Oc1ccc(/C=C/C(=O)c2ccccc2)cc1)C(=O)Nc1c(Cl)cccc1Cl
inactive: [1] -6.6% | [2] -46.6% | [3] -3.15% | [4] -65.5% | [5] -13.1% | [6] -1.45%

Cc1ncc2c[n+]([O-])ccn12
inactive: [1] 6.05% | [2] 10.9% | [3] -4% | [4] -1.25% | [5] 17.4% | [6] 7.8%

CCSc1cc(N)ncn1
inactive: [1] -39.6% | [2] -18.6% | [3] -11.5% | [4] -4.15% | [5] -14% | [6] -9.75%

O=C(CN(C(=O)OC12CC3CC(CC(C3)C1)C2)C(=O)OC12CC3CC(CC(C3)C1)C2)Oc1ccc([N+](=O)[O-])cc1
inactive: [1] 7.75% | [2] 7.15% | [3] 7.35% | [4] 31.8% | [5] 13.6% | [6] -0.85%

O=S1c2ccccc2NC(c2ccc3ccccc3c2)CC1c1ccccc1 (stereo unspecified)
inactive: [1] -46.2% | [2] -22.1% | [3] -6.75% | [4] 1.9% | [5] 5.05% | [6] -18.2%

CCCCCCCCCCCCCCCC(=O)Oc1ccc(/C(CC)=C(/CC)c2ccc(OC(=O)CCCCCCCCCCCCCCC)cc2)cc1
inactive: [1] 16.1% | [2] -8.1% | [3] 8.55% | [4] 1.85% | [5] 8.65% | [6] 4.25%

CCN(CC)CCCCCCCNc1nccc2ccccc12
inactive: [1] 31.1% | [2] -2.4% | [3] -8.4% | [4] -23.3% | [5] 12.8% | [6] 35.4%

C1=COC(C=Nc2ccccc2)CC1 (stereo unspecified)
inactive: [1] -12.3% | [2] 13.8% | [3] 4.5% | [4] -18.2% | [5] 15.8% | [6] -12.6%

CCCCCCCCCCCCCCCC(=O)OCC(O)C1OC(=O)C(O)=C1O (stereo unspecified)
inactive: [1] 28.1% | [2] -0.75% | [3] 4.6% | [4] 9.15% | [5] 24.2% | [6] 46.7%

From PubChem BioAssay (NCI)
